Data taken from PubChem BioAssay (Tox21).
Where “and” joins values, the source holds several entries; their conditions need not be identical. Equal entries are not always repeated. Records with an inconclusive call do not appear. Calls of active or inactive are those of the source. The call rests on the fitted dose curve; in most records, active means well fitted cell-killing curve with a large enough effect in the repeat runs; inconclusive means weak or mixed curves, or effect the other way; inactive means no such curve, though single readings can be large or run the other way.

assay: qHTS assay to identify small molecule antagonists of the glucocorticoid receptor (GR) signaling pathway - cell viability counter screen (AID 720693); details: GR-bla HeLa viability, CellTiter-Glo luminescence, 18 h, with 5 nM dexamethasone present; series mostly up to 58.5 µM; viability change, negative = cytotoxic: at the top concentration; further: nearly all actives have a fitted effect of over 55% in size
On the % scale 0 is the no-effect control and ±100 the full control effect.

| SMILES | viability change, negative = cytotoxic | Potency |
| --- | --- | --- |
| C=N[C@@H](C(=O)N[C@@H]1C(=O)N2[C@@H]1SC(C)(C)[C@@H]2C(=O)O)c1ccccc1 | 17.5% (inactive) |  |
| O=C(O)/C=C/C(=O)Nc1ccc(S(=O)(=O)Nc2nccs2)cc1 | 4.27% (inactive) |  |
| O=c1[nH]c(=O)n([C@H]2C[C@H](O)[C@@H](CO)O2)cc1/C=C/Br | 10.4% (inactive) |  |
| C[C@H](O)CN(C)C | 1.73% (inactive) |  |
| O=C1CC[C@@H](C(=O)N[C@H]2C[C@@H]2c2ccccc2)N1 | -0.6% (inactive) |  |
| CC(C)C[C@H](NC(=O)[C@@H](COC(C)(C)C)NC(=O)[C@H](Cc1ccc(O)cc1)NC(=O)[C@H](CO)NC(=O)[C@H](Cc1c[nH]c2ccccc12)NC(=O)[C@H](Cc1cnc[nH]1)NC(=O)[C@@H]1CCC(=O)N1)C(=O)N[C@@H](CCCN=C(N)N)C(=O)N1CCC[C@H]1C(=O)NNC(N)=O |  | inactive |
| NC[C@H]1O[C@H](O[C@H]2[C@H](O)[C@@H](O[C@H]3O[C@H](CO)[C@@H](O)[C@H](N)[C@H]3O)[C@H](N)C[C@@H]2N)[C@H](N)C[C@@H]1O | 10.2% [at 27 µM] (inactive) |  |
| FC(F)(F)COCC(F)(F)F | -7.1% (inactive) |  |
| NCC[C@H](O)C(=O)N[C@@H]1C[C@H](N)[C@@H](O[C@H]2O[C@H](CN)CC[C@H]2N)[C@H](O)[C@H]1O[C@H]1O[C@H](CO)[C@@H](O)[C@H](N)[C@H]1O | 7.85% (inactive) |  |
| CC(C)Cc1ccc([C@H](C)C(=O)O)cc1 | -3.65% (inactive) |  |
| O=P(O)(O)C(O)(Cn1ccnc1)P(=O)(O)O | 16.6% (inactive) |  |
| NCC(O)CC(=O)O (centres undefined) | 18.4% (inactive) |  |
| CNCC(=O)N[C@@H](CCCN=C(N)N)C(=O)N[C@H](C(=O)N[C@@H](Cc1ccc(O)cc1)C(=O)N[C@H](C(=O)N[C@@H](Cc1cnc[nH]1)C(=O)N1CCC[C@H]1C(=O)N[C@@H](C)C(=O)O)C(C)C)C(C)C | -4.64% (inactive) |  |
| CCC(NC(C)C)C(O)c1ccc(O)c(O)c1 (centres undefined) | -1.8% (inactive) |  |
| CCCOC(=O)c1ccc(O)cc1 |  | inactive |
| CC12CCC(C[N+](C)(CCC[N+](C)(C)C)C1)C2(C)C (centres undefined) | 4.07% (inactive) |  |
| COc1ccc(/C=N/NC(=O)c2ccncc2)c(C(=O)O)c1OC | 5.78% (inactive) |  |
| O=C1[O][Bi][O]c2ccccc21 | 2.44% (inactive) |  |
| CC(=NCc1ccccc1)c1ccccc1O | -2.92% (inactive) |  |

| SMILES | viability change, negative = cytotoxic | Potency |
| --- | --- | --- |
| C[C@H](NCCc1ccc(O)cc1)[C@H](O)c1ccc(O)cc1 | 18.5% (inactive) |  |
| CCCC(CCC)C(=O)OC1C[C@H]2CC[C@@H](C1)[N+]2(C)C (some centres undefined) |  | inactive |
| CC(C)(S)C(=O)N[C@@H](CS)C(=O)O |  | inactive |
| NC(=O)[C@H]1O[C@@H](O)[C@H](O)[C@@H](O)[C@@H]1O | 2.48% (inactive) |  |
| CCCCCCCCCCCCCC(=O)OCC(COP(=O)([O-])OCC[N+](C)(C)C)OC(=O)CCCCCCCCCCCCC (centres undefined) | -0.534% (inactive) |  |
| CCN(CC)C(=O)c1cccnc1 | 0.302% (inactive) |  |
| CC(C)(COP(=O)(O)OP(=O)(O)OC[C@H]1O[C@@H](n2cnc3c(N)ncnc32)[C@H](O)[C@@H]1OP(=O)(O)O)C(O)C(=O)NCCC(=O)NCCS (some centres undefined) | -7.53% (inactive) |  |
| NC(=S)NS(=O)(=O)c1ccc(N)cc1 | 4.39% (inactive) |  |
| c1ccc2cc3c4ccccc4c4ccccc4c3cc2c1 | 3.38% [at 78.9 µM] (inactive) |  |
| C[S+](CC[C@H](N)C(=O)O)C[C@H]1O[C@@H](n2cnc3c(N)ncnc32)[C@H](O)[C@@H]1O (some centres undefined) |  | inactive |
| CC(C)(C)C(=O)OCC(=O)[C@H]1CC[C@H]2[C@@H]3CCC4=CC(=O)CC[C@]4(C)[C@H]3CC[C@]12C | -4.62% (inactive) |  |
| CC(=O)Nc1ccc(OC(C)=O)cc1 | 3.01% (inactive) |  |
| C=CC(N)CCC(=O)O (centres undefined) | 5.84% (inactive) |  |
| Cc1c(N)nc([C@H](CC(N)=O)NC[C@H](N)C(N)=O)nc1C(=O)N[C@H](C(=O)N[C@H](C)[C@@H](O)[C@H](C)C(=O)N[C@H](C(=O)NCCc1nc(-c2nc(C(=O)NCCCCN=C(N)N)cs2)cs1)[C@@H](C)O)[C@@H](O[C@@H]1O[C@@H](CO)[C@@H](O)[C@H](O)[C@@H]1O[C@H]1O[C@H](CO)[C@@H](O)[C@H](OC(N)=O)[C@@H]1O)c1cnc[nH]1 |  | inactive |
| CCOC(=O)COc1ccc2c(=O)cc(-c3ccccc3)oc2c1 |  | inactive |
| CO/N=C(\C(=O)N[C@@H]1C(=O)N2C(C(=O)[O-])=C(C[n+]3ccc(N)n3CCO)CS[C@H]12)c1csc(N)n1 | -0.814% (inactive) |  |
| NC(=O)CC[C@@H]1NC(=O)[C@H](Cc2ccccc2)NC(=O)[C@H](Cc2ccc(O)cc2)NC(=O)[C@@H](N)CSSC[C@@H](C(=O)N2CCC[C@H]2C(=O)N[C@@H](CCCN=C(N)N)C(=O)NCC(N)=O)NC(=O)[C@H](CC(N)=O)NC1=O |  | inactive |
| Cc1onc(-c2c(F)cccc2Cl)c1C(=O)N[C@@H]1C(=O)N2[C@@H]1SC(C)(C)[C@@H]2C(=O)O |  | inactive |

assay: qHTS assay for identifying genotoxic compounds that show differential cytotoxicity against isogenic chicken DT40 cell lines with known DNA damage response pathways - wild type cell line (AID 743012); details: DT40 wild type chicken cells viability, CellTiter-Glo, 40 h; series mostly up to 68.4 µM; activity change, negative = cytotoxicity: at the top concentration; further: nearly all actives have a fitted effect of over 60% in size; further: potency means the concentration at half of the fitted maximal effect
Method in brief: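 Wild-type DT40 cells (300/well) exposed to compounds for 40 hours at 37 C/5% CO2. Viability read by CellTiter-Glo luminescence after 30 min at room temperature.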

| SMILES | activity change, negative = cytotoxicity | Potency |
| --- | --- | --- |
| C=N[C@@H](C(=O)N[C@@H]1C(=O)N2[C@@H]1SC(C)(C)[C@@H]2C(=O)O)c1ccccc1 | -0.832% (inactive) |  |
| O=C(O)/C=C/C(=O)Nc1ccc(S(=O)(=O)Nc2nccs2)cc1 | 2.42% (inactive) |  |
| O=c1[nH]c(=O)n([C@H]2C[C@H](O)[C@@H](CO)O2)cc1/C=C/Br | -2.91% (inactive) |  |
| C[C@H](O)CN(C)C | 0.182% (inactive) |  |
| O=C1CC[C@@H](C(=O)N[C@H]2C[C@@H]2c2ccccc2)N1 | 14.4% (inactive) |  |
| CC(C)C[C@H](NC(=O)[C@@H](COC(C)(C)C)NC(=O)[C@H](Cc1ccc(O)cc1)NC(=O)[C@H](CO)NC(=O)[C@H](Cc1c[nH]c2ccccc12)NC(=O)[C@H](Cc1cnc[nH]1)NC(=O)[C@@H]1CCC(=O)N1)C(=O)N[C@@H](CCCN=C(N)N)C(=O)N1CCC[C@H]1C(=O)NNC(N)=O |  | inactive |
| NC[C@H]1O[C@H](O[C@H]2[C@H](O)[C@@H](O[C@H]3O[C@H](CO)[C@@H](O)[C@H](N)[C@H]3O)[C@H](N)C[C@@H]2N)[C@H](N)C[C@@H]1O | 7.71% [at 31.4 µM] (inactive) |  |
| FC(F)(F)COCC(F)(F)F | 1.65% (inactive) |  |
| NCC[C@H](O)C(=O)N[C@@H]1C[C@H](N)[C@@H](O[C@H]2O[C@H](CN)CC[C@H]2N)[C@H](O)[C@H]1O[C@H]1O[C@H](CO)[C@@H](O)[C@H](N)[C@H]1O | 6.08% (inactive) |  |
| CC(C)Cc1ccc([C@H](C)C(=O)O)cc1 | 2.39% (inactive) |  |
| O=P(O)(O)C(O)(Cn1ccnc1)P(=O)(O)O | 2.88% (inactive) |  |
| NCC(O)CC(=O)O (centres undefined) | 2.3% (inactive) |  |
| CNCC(=O)N[C@@H](CCCN=C(N)N)C(=O)N[C@H](C(=O)N[C@@H](Cc1ccc(O)cc1)C(=O)N[C@H](C(=O)N[C@@H](Cc1cnc[nH]1)C(=O)N1CCC[C@H]1C(=O)N[C@@H](C)C(=O)O)C(C)C)C(C)C | 14.8% (inactive) |  |
| CCC(NC(C)C)C(O)c1ccc(O)c(O)c1 (centres undefined) | -0.183% (inactive) |  |
| CCCOC(=O)c1ccc(O)cc1 | 0.463% (inactive) |  |
| CC12CCC(C[N+](C)(CCC[N+](C)(C)C)C1)C2(C)C (centres undefined) | 11.4% (inactive) |  |
| COc1ccc(/C=N/NC(=O)c2ccncc2)c(C(=O)O)c1OC | 3.64% (inactive) |  |
| O=C1[O][Bi][O]c2ccccc21 | 5.54% (inactive) |  |
| CC(=NCc1ccccc1)c1ccccc1O | 5.37% (inactive) |  |

| SMILES | activity change, negative = cytotoxicity | Potency |
| --- | --- | --- |
| C[C@H](NCCc1ccc(O)cc1)[C@H](O)c1ccc(O)cc1 | -0.011% (inactive) |  |
| CCCC(CCC)C(=O)OC1C[C@H]2CC[C@@H](C1)[N+]2(C)C (some centres undefined) | -0.614% (inactive) |  |
| CC(C)(S)C(=O)N[C@@H](CS)C(=O)O |  | inactive |
| NC(=O)[C@H]1O[C@@H](O)[C@H](O)[C@@H](O)[C@@H]1O | 18.3% (inactive) |  |
| CCCCCCCCCCCCCC(=O)OCC(COP(=O)([O-])OCC[N+](C)(C)C)OC(=O)CCCCCCCCCCCCC (centres undefined) | 0.606% (inactive) |  |
| CCN(CC)C(=O)c1cccnc1 | 14.4% (inactive) |  |
| CC(C)(COP(=O)(O)OP(=O)(O)OC[C@H]1O[C@@H](n2cnc3c(N)ncnc32)[C@H](O)[C@@H]1OP(=O)(O)O)C(O)C(=O)NCCC(=O)NCCS (some centres undefined) | 17.2% (inactive) |  |
| NC(=S)NS(=O)(=O)c1ccc(N)cc1 | 0.97% (inactive) |  |
| c1ccc2cc3c4ccccc4c4ccccc4c3cc2c1 | -7.51% [at 95 µM] (inactive) |  |
| C[S+](CC[C@H](N)C(=O)O)C[C@H]1O[C@@H](n2cnc3c(N)ncnc32)[C@H](O)[C@@H]1O (some centres undefined) |  | inactive |
| CC(C)(C)C(=O)OCC(=O)[C@H]1CC[C@H]2[C@@H]3CCC4=CC(=O)CC[C@]4(C)[C@H]3CC[C@]12C | 13.7% (inactive) |  |
| CC(=O)Nc1ccc(OC(C)=O)cc1 | 6.26% (inactive) |  |
| C=CC(N)CCC(=O)O (centres undefined) | -0.313% (inactive) |  |
| Cc1c(N)nc([C@H](CC(N)=O)NC[C@H](N)C(N)=O)nc1C(=O)N[C@H](C(=O)N[C@H](C)[C@@H](O)[C@H](C)C(=O)N[C@H](C(=O)NCCc1nc(-c2nc(C(=O)NCCCCN=C(N)N)cs2)cs1)[C@@H](C)O)[C@@H](O[C@@H]1O[C@@H](CO)[C@@H](O)[C@H](O)[C@@H]1O[C@H]1O[C@H](CO)[C@@H](O)[C@H](OC(N)=O)[C@@H]1O)c1cnc[nH]1 |  | 4.22 µM (active) and 1.5 µM (active) |
| CCOC(=O)COc1ccc2c(=O)cc(-c3ccccc3)oc2c1 |  | 29.8 µM (active) |
| CO/N=C(\C(=O)N[C@@H]1C(=O)N2C(C(=O)[O-])=C(C[n+]3ccc(N)n3CCO)CS[C@H]12)c1csc(N)n1 | -0.0754% (inactive) |  |
| NC(=O)CC[C@@H]1NC(=O)[C@H](Cc2ccccc2)NC(=O)[C@H](Cc2ccc(O)cc2)NC(=O)[C@@H](N)CSSC[C@@H](C(=O)N2CCC[C@H]2C(=O)N[C@@H](CCCN=C(N)N)C(=O)NCC(N)=O)NC(=O)[C@H](CC(N)=O)NC1=O |  | inactive |
| Cc1onc(-c2c(F)cccc2Cl)c1C(=O)N[C@@H]1C(=O)N2[C@@H]1SC(C)(C)[C@@H]2C(=O)O |  | inactive |
